PubChem BioAssay (EPA / NIEHS)
Active and inactive are the calls of the source. Rule for the calls: active = hit-call score of the fitted dose curve at least 0.9, where 1 is the maximum; inactive = score below 0.9.

Legend:
[1] = read-out: Transforming growth factor beta 1 (TGFb1), TGFB1 (gene 7040); assay: BSK_KF3CT_TGFb1: BioMAP Diversity Plus: KF3CT Assay for Transforming growth factor beta 1 (TGFb1) Biomarker Activity (AID 2283072); settings: primary human keratinocytes with fibroblasts; actives raise or lower the signal
How it was run: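 TGF-b1 ELISA on a 24 h dosed co-culture of human keratinocytes and foreskin fibroblasts; cytotoxicity tracked in parallel cultures by SRB staining.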

[2] = read-out: C-C motif chemokine 2 (Homo sapiens) (UniProt P13500); assay: BSK_KF3CT_MCP1: BioMAP Diversity Plus: KF3CT Assay for Monocyte Chemoattractant Protein 1 (MCP1/CCL2) Biomarker Activity (AID 2283073); settings: primary human keratinocytes with fibroblasts; actives raise or lower the signal
How it was run: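 Biomarker MCP-1 is measured by ELISA in primary human keratinocytes co-cultured with foreskin fibroblasts, 24 h after chemical treatment; DMSO serves as the negative control and activity baseline.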

[3] = read-out: Matrix Metallopeptidase 9 (MMP9), MMP9 (gene 4318); assay: BSK_KF3CT_MMP9: BioMAP Diversity Plus: KF3CT Assay for Matrix Metallopeptidase 9 (MMP9) Biomarker Activity (AID 2283074); settings: primary human keratinocytes with fibroblasts; actives raise or lower the signal;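 for AC50: MMP9 protein level quantified by ELISA in the co-culture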
How it was run: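 MMP-9 quantified by ELISA after 24 h chemical treatment of primary human skin keratinocyte/fibroblast co-cultures; gain or loss fitted against DMSO, with parallel SRB staining (0.1% SRB, 560 nm) for overt cytotoxicity.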

[4] = read-out: urokinase plasminogen activator (uPA), PLAU (gene 5328); assay: BSK_KF3CT_uPA: BioMAP Diversity Plus: KF3CT Assay for urokinase plasminogen activator (uPA) Biomarker Activity (AID 2283075); settings: primary human keratinocytes with fibroblasts; actives raise or lower the signal
How it was run: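 ELISA read-out of uPA 24 h after dosing human skin keratinocytes co-cultured with foreskin fibroblasts. Signal change fitted both ways relative to DMSO; sulforhodamine B on parallel cultures marks overt cytotoxicity.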

[5] = read-out: E-selectin (Homo sapiens) (UniProt P16581); assay: BSK_LPS_Eselectin: BioMAP Diversity Plus: LPS Assay for Eselectin Biomarker Activity (AID 2283077); settings: primary human HUVEC with PBMC; actives raise or lower the signal
How it was run: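 Dose chemical onto LPS-driven HUVEC/PBMC co-culture; after 24 h, run ELISA for E-selectin; fit up- and down-going responses relative to DMSO control.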

[6] = read-out: Interleukin-8 (IL8), CXCL8 (gene 3576); assay: BSK_LPS_IL8: BioMAP Diversity Plus: LPS Assay for Interleukin-8 (IL8) Biomarker Activity (AID 2283078); settings: primary human HUVEC with PBMC; actives raise or lower the signal
How it was run: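 In this LPS system, chemical-treated human umbilical vein endothelium/PBMC co-cultures were harvested at 24 h for IL-8 ELISA.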

[7] = BSK_LPS_SRB: Viability Assessment in the BioMAP Diversity Plus: LPS Assay (AID 2283079); settings: primary human HUVEC with PBMC;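 note: total protein by sulforhodamine B absorbance as a cytotoxicity measure; measured one day after compound addition; fitted in both directions against DMSO so loss or gain of signal counts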
How it was run: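 Cytotoxicity endpoint in human endothelial–PBMC co-culture: 24 h exposure, then SRB (0.1%) staining, 560 nm read.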

[8] = read-out: Interleukin-1 alpha (IL1a), IL1A (gene 3552); assay: BSK_LPS_IL1a: BioMAP Diversity Plus: LPS Assay for Interleukin-1 alpha (IL1a) Biomarker Activity (AID 2283080); settings: primary human HUVEC with PBMC; actives raise or lower the signal
How it was run: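 Primary human HUVEC and PBMC co-culture stimulated with LPS is dosed and harvested at 24 h. Both increases and decreases in ELISA-measured IL-1a are scored relative to DMSO.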

[9] = read-out: Monocyte Chemoattractant Protein-1 (MCP1), CCL2 (gene 6347); assay: BSK_LPS_MCP1: BioMAP Diversity Plus: LPS Assay for Monocyte Chemoattractant Protein-1 (MCP1) Biomarker Activity (AID 2283081); settings: primary human HUVEC with PBMC; actives raise or lower the signal
How it was run: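 Values derive from bidirectional fitting against DMSO of ELISA-measured MCP-1 in a human primary endothelial and mononuclear cell co-culture, 24 h after chemical addition under LPS activation.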

[10] = BSK_LPS_PGE2: BioMAP Diversity Plus: LPS Assay for Prostaglandin E2 (PGE2) Biomarker Activity (AID 2283082); settings: primary human HUVEC with PBMC; actives raise or lower the signal;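 for AC50: secreted prostaglandin E2 measured by ELISA in LPS-stimulated co-culture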
How it was run: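 Primary human endothelial cells and blood mononuclear cells, co-cultured with LPS, receive test chemical; PGE2 ELISA follows at 24 h, with SRB-stained parallel cultures flagging cytotoxicity.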

[11] = read-out: Macrophage colony-stimulating factor (MCSF), CSF1 (gene 1435); assay: BSK_LPS_MCSF: BioMAP Diversity Plus: LPS Assay for Macrophage colony-stimulating factor (MCSF) Biomarker Activity (AID 2283083); settings: primary human HUVEC with PBMC; actives raise or lower the signal
How it was run: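 Bidirectional fit versus DMSO of ELISA-measured M-CSF in co-cultured human umbilical vein endothelial cells and PBMC, sampled 24 h after dosing.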

[12] = read-out: Tissue Factor, F3 (gene 2152); assay: BSK_LPS_TissueFactor: BioMAP Diversity Plus: LPS Assay for Tissue Factor Biomarker Activity (AID 2283084); settings: primary human HUVEC with PBMC; actives raise or lower the signal
How it was run: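 Read-out: CD142 ELISA, 24 h. System: LPS-driven human endothelial/PBMC co-culture. Analysis: up- or down-signal fitted against DMSO.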

[13] = read-out: Tumor necrosis factor (Homo sapiens) (UniProt P01375); assay: BSK_LPS_TNFa: BioMAP Diversity Plus: LPS Assay for Tumour Necrosis Factor alpha (TNFa) Biomarker Activity (AID 2283085); settings: primary human HUVEC with PBMC; actives raise or lower the signal;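 for AC50: TNFa protein level quantified by ELISA in the co-culture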
How it was run: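 ELISA-based TNFa endpoint in a human endothelial–PBMC co-culture sampled 24 h post-exposure. Curves were fitted in both directions using DMSO as baseline of activity.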

[14] = read-out: Vascular cell adhesion molecule 1 (VCAM1), VCAM1 (gene 7412); assay: BSK_LPS_VCAM1: BioMAP Diversity Plus: LPS Assay for Vascular cell adhesion molecule 1 (VCAM1) Biomarker Activity (AID 2283086); settings: primary human HUVEC with PBMC; actives raise or lower the signal
How it was run: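 Measured by ELISA: VCAM-1 in LPS-activated HUVEC/PBMC co-cultures 24 h after treatment. Values reflect bidirectional fitting with DMSO as baseline.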

[15] = read-out: CD38, CD38 (gene 952); assay: BSK_SAg_CD38: BioMAP Diversity Plus: SAg Assay for CD38 Biomarker Activity (AID 2283087); settings: primary human HUVEC with PBMC; actives raise or lower the signal
How it was run: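 Measures CD38 on a human endothelial/PBMC co-culture driven by SEB and TSST-1, 24 h after compound exposure, using ELISA with fluorescence detection; DMSO defines baseline for bidirectional curve fitting.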

[16] = read-out: CD40, CD40 (gene 958); assay: BSK_SAg_CD40: BioMAP Diversity Plus: SAg Assay for CD40 Biomarker Activity (AID 2283088); settings: primary human HUVEC with PBMC; actives raise or lower the signal
How it was run: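 Endpoint derived by fitting increases or decreases versus DMSO controls. CD40 is detected by fluorescence ELISA in a human vascular co-culture of endothelium and PBMC at 24 h.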

[17] = read-out: CD69, CD69 (gene 969); assay: BSK_SAg_CD69: BioMAP Diversity Plus: SAg Assay for CD69 Biomarker Activity (AID 2283089); settings: primary human HUVEC with PBMC; actives raise or lower the signal;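 for AC50: cell surface CD69 protein quantified by ELISA with fluorescence detection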
How it was run: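 Endothelial/PBMC co-culture; chemical added; 24 h incubation; CD69 ELISA with fluorescence detection; bidirectional fit vs DMSO.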

[18] = read-out: Monocyte Chemoattractant Protein-1 (MCP1), CCL2 (gene 6347); assay: BSK_SAg_MCP1: BioMAP Diversity Plus: SAg Assay for Monocyte Chemoattractant Protein-1 (MCP1) Biomarker Activity (AID 2283090); settings: primary human HUVEC with PBMC; actives raise or lower the signal
How it was run: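 Values derive from bidirectional fitting of ELISA-measured MCP1 against DMSO controls. Readings were taken 24 h after dosing human vascular endothelial cells co-cultured with peripheral blood mononuclear cells under superantigen stimulation.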

[19] = read-out: CD40, CD40 (gene 958); assay: BSK_LPS_CD40: BioMAP Diversity Plus: LPS Assay for CD40 Biomarker Activity (AID 2283076); settings: primary human HUVEC with PBMC; actives raise or lower the signal
How it was run: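 Using a multiplexed primary human co-culture (umbilical vein endothelium plus PBMC), CD40 was read by ELISA 24 h after dosing, with cytotoxicity tracked by sulforhodamine B staining of parallel cultures and activity fitted bidirectionally versus DMSO.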

Measured: AC50

Chain of Tumor necrosis factor (Homo sapiens) (P01375 whole entry, looked up): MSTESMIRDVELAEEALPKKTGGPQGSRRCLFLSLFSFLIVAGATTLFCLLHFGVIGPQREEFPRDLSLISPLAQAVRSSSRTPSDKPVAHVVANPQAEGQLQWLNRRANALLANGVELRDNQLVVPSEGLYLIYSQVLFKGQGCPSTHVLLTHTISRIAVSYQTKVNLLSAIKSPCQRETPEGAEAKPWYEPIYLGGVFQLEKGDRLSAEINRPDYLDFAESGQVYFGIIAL
Chain of E-selectin (Homo sapiens) (P16581 whole entry, looked up): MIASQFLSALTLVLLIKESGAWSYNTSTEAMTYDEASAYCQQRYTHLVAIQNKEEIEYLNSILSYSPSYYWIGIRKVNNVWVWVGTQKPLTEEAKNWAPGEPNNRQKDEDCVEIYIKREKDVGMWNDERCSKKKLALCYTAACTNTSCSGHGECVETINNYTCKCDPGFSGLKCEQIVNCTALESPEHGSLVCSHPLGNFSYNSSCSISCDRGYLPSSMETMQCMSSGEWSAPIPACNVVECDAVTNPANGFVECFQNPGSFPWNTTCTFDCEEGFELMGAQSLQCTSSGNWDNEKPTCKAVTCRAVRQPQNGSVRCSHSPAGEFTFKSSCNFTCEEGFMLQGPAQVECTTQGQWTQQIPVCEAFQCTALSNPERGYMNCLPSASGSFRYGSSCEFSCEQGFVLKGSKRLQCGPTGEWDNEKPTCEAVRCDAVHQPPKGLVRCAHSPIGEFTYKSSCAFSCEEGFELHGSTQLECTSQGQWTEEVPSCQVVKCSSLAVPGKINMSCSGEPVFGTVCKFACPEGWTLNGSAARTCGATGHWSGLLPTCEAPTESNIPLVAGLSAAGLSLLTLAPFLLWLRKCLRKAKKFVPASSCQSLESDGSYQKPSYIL

COP(=O)(OC)SCn1c(=O)oc2cc(Cl)cnc21
active: [2] 31.3 µM | [3] 25.8 µM | [4] 20 µM | [5] 19.1 µM | [6] 20 µM | [7] 20 µM | [10] 2.01 µM | [11] 18.3 µM | [13] 0.148 µM | [14] 4.34 µM | [15] 21.4 µM | [16] 20 µM | [17] 20 µM
inactive: [1] | [8] | [9] | [12] | [18]

Cc1ccn2nc(S(=O)(=O)Nc3c(F)cccc3F)nc2n1
active: [7] 1.06 µM
not listed: [15] | [17]
inactive: all other assays above

COc1cccc(C(=O)NN(C(=O)c2cc(C)cc(C)c2)C(C)(C)C)c1C
not listed: [15] | [17]
inactive: all other assays above

CC(C1CC1)C(O)(Cn1cncn1)c1ccc(Cl)cc1 (stereo not given)
active: [13] 4.36 µM
not listed: [15] | [19]
inactive: all other assays above

CCCCN(CC)c1c([N+](=O)[O-])cc(C(F)(F)F)cc1[N+](=O)[O-]
active: [3] 22.1 µM | [5] 20 µM | [11] 18.2 µM | [14] 26.5 µM | [16] 29.1 µM
not listed: [15] | [17] | [19]
inactive: all other assays above

CCC(=NOC/C=C/Cl)C1=C(O)CC(C2CCOCC2)CC1=O (stereo not given)
not listed: [17] | [19]
inactive: all other assays above

CN(C)NC(=O)CCC(=O)O
not listed: [17] | [19]
inactive: all other assays above

CCOC(=O)COc1cc(-c2nn(C)c(OC(F)F)c2Cl)c(F)cc1Cl
active: [17] 3.97 µM
not listed: [15] | [19]
inactive: all other assays above

CCOP(=O)(SC(C)CC)N1CCSC1=O (stereo not given)
not listed: [15] | [17]
inactive: all other assays above

CN1COCN(Cc2cnc(Cl)s2)C1=N[N+](=O)[O-]
active: [16] 3.79 µM
not listed: [17] | [19]
inactive: all other assays above

CCc1cccc(CC)c1N(COC)C(=O)CCl
inactive: [1] | [2] | [4] | [6] | [9] | [10] | [12]
active: [3] 20 µM | [5] 33.8 µM | [7] 3.97 µM | [8] 1.06 µM | [11] 13.6 µM | [13] 1.31 µM | [14] 26.9 µM | [16] 20 µM | [17] 15.4 µM | [18] 29.4 µM

CCOP(=S)(OCC)SCCSCC
active: [4] 29.4 µM
not listed: [15] | [17]
inactive: all other assays above

CCOP(=S)(OCC)OC(Cl)C(Cl)(Cl)Cl (stereo not given)
active: [10] 5.51 µM | [13] 32.8 µM
not listed: [15] | [17] | [19]
inactive: all other assays above
